Data published in PubChem BioAssay AID623911 (Vanderbilt High Throughput Screening Facility, 2012).
In all, about 2,100 compounds went through this assay and about 770 (37%) were called active.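 Rule for the calls: active = by-eye trace score of 1 for enhancers or -1 for inhibitors, so actives lie on both sides (some results past the limit were not filed as active); inactive = score 0, or 3 fluorescent, or 4 baseline rise.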 This is one part of the list.

These compounds were tested against G protein-activated inward rectifier potassium channel 2 (Homo sapiens) + G protein-activated inward rectifier potassium channel 1 (Homo sapiens) (UniProt P48051+P48549) (assay: GIRK1/2 thallium flux modulators, retest, confirmation, cell-based, HEK293 rmGlu8/hGIRK1/2, FluoZin-2 (AID 623911)). Conditions: HEK293 rmGlu8/hGIRK1/2, thallium flux FluoZin-2; actives lie on both sides; glutamate co-added at its EC20 level.
G protein-activated inward rectifier potassium channel 2 (Homo sapiens) + G protein-activated inward rectifier potassium channel 1 (Homo sapiens), sequence (P48051 whole entry, looked up): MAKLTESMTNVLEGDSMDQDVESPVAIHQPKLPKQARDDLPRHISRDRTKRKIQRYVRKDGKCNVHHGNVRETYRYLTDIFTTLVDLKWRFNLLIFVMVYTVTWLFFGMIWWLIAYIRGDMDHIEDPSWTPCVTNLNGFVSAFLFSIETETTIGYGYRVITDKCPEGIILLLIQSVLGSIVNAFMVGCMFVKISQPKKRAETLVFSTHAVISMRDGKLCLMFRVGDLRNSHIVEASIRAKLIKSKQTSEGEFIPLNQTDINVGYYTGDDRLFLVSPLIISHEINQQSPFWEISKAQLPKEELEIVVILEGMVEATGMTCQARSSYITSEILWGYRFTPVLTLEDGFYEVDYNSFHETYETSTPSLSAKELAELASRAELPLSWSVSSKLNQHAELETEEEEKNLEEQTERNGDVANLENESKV
G protein-activated inward rectifier potassium channel 2 (Homo sapiens) + G protein-activated inward rectifier potassium channel 1 (Homo sapiens), sequence (P48549 whole entry, looked up): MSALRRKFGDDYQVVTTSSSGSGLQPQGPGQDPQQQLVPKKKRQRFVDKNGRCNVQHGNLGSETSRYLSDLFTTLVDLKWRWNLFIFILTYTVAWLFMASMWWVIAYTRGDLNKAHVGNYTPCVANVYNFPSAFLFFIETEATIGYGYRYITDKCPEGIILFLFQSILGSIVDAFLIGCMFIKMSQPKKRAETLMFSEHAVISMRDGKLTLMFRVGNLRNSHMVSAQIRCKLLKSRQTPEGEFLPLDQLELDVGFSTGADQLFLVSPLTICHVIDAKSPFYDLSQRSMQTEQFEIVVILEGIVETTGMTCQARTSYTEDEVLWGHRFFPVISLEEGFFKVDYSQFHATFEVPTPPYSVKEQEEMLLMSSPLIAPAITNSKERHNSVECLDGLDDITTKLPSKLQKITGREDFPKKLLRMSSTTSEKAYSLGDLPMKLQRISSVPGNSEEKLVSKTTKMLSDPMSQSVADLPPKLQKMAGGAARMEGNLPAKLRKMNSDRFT

Structure (SMILES) | manual score
CN1CCN(C(=O)Nc2cccc3ccccc23)CC1 | 0 (inactive)
CCOc1ccc(C(C)=O)cc1N1C(=O)C2C(C1=O)C1C=CC2C12CC2 (stereo unspecified) | 0 (inactive)
COC(=O)c1ccc(C(=O)OC)c(NC(=O)CSc2nc(-c3ccco3)cc(C(F)(F)F)n2)c1 | -0.5 (inactive)
Cc1ccc(-c2csc3nc[nH]c(=S)c23)cc1C | 1 (active)
Cc1ccccc1CNS(=O)(=O)c1ccc2c(c1)OCCO2 | -1 (active)
CCOc1cc(-c2noc(-c3cccnc3)n2)ccc1OC | 0 (inactive)
CCCn1c(NCc2ccc(N(C)C)cc2)nc2ccccc21 | -1 (active)
CCCCCCn1c(=O)[nH]c2nc3cc(N)ccc3nc2c1=O | 3 (inactive)
O=C(NC(=S)Nc1cccc(Cl)c1N1CCCC1)c1ccc(-c2cccc([N+](=O)[O-])c2)o1 | 0 (inactive)
Cc1ccc(C)c(NC(=S)N=Nc2c(O)n(C)c3ccc(S(=O)(=O)N4CCOCC4)cc23)c1 | 0 (inactive)
CCOC(=O)c1ccc(CNCc2ccc(Br)cc2)cc1 | 0 (inactive)
Fc1cccc(-n2c(-c3ccco3)nc3nc4ccccc4nc32)c1 | 0 (inactive)
O=[n+]1c2c(n([O-])c3cc(F)c(N4CCCC4)cc31)CCCC2 | 3 (inactive)
Cc1ccc(-c2cnc(NC(=O)CCC(=O)N3CCCCC3)n2C)cc1 | 0 (inactive)
CC(C)c1ccc(-c2noc(C3CCCN(S(C)(=O)=O)C3)n2)cc1 (stereo unspecified) | 0 (inactive)
O=S(=O)(c1ccccc1)N1CCN(C(=S)Nc2ccc(F)cc2)CC1 | 0 (inactive)
COC(=O)c1cc(CSc2nc3ccc(C)cc3[nH]2)oc1C | -1 (active)
CCc1ccc2nc(NC(=O)c3cc(C)on3)sc2c1 | 1 (active)
CCc1ccc2c(c1)C1(NN=C(c3ccc(C)cc3)S1)C(=O)N2 (stereo unspecified) | 0 (inactive)
Cc1cnc(NC(=O)COc2ccccc2Cl)s1 | 0 (inactive)
O=C(NNC(=O)c1cccnc1SCc1cccc([N+](=O)[O-])c1)c1ccccn1 | 0 (inactive)
CCCCN(C)C1=Nc2cccc3cccc1c23 | -1 (active)

Structure (SMILES) | manual score
Cc1ccccc1-c1nc(CN2CCC(C(=O)NCc3ccco3)CC2)c(C)o1 | -1 (active)
CCCCc1ccc(NC(=S)Nc2ccc(Cl)c(S(=O)(=O)N(C)C)c2)cc1 | 1 (active)
CCOC(=O)c1ccc(NC(=O)Nc2ccc(OC)c(OC)c2)cc1 | 0.5 (inactive)
O=C(NC(=S)Nc1ccc2c(c1)OCCO2)c1ccccc1 | 0.5 (inactive)
Cc1ccc(NC(=S)c2nc3ccccc3[nH]2)cc1 | 1 (active)
CCc1nc(SCC(=O)N2CC(=O)Nc3ccccc32)c2c(C)c(C)sc2n1 | 1 (active)
Clc1ccc(Cc2ccc(SCc3ccccc3)nn2)c(Cl)c1 | 0 (inactive)
Cc1nnc(NC(=O)CCSc2ccccc2)s1 | 0 (inactive)
Cc1cc(Cl)ccc1OCC(=O)Nc1ccccc1N1CCOCC1 | -1 (active)
CCc1nc(N2CCOCC2)c(C#N)c2c1CCCC2 | 0 (inactive)
O=C(NC(=S)Nc1ccc(Oc2ccc(Cl)cc2)cc1)c1ccccc1 | 0 (inactive)
O=C(CSCc1ccccc1)N=Nc1c(O)[nH]c2ccccc12 | 0 (inactive)
CCOc1ccccc1C(=O)N1c2ccccc2Sc2ccccc21 | -1 (active)
COC(=O)c1sccc1NC(=O)CSc1ccccc1NS(=O)(=O)c1cc(Cl)ccc1Cl | 0 (inactive)
CC(Oc1ccc(Cl)cc1)C(=O)NNC(=S)NC(=O)c1ccco1 (stereo unspecified) | 1 (active)
COc1ccc(NC(=O)C(=O)NNC(=O)c2cccs2)cc1 | 1 (active)
COc1cc(CNc2ccc(N3CCCC3)cc2)ccc1OCc1ccccc1 | 0 (inactive)
CC1=C(C(=O)Nc2cccnc2)C(c2ccc3c(c2)OCO3)C2=C(CCCC2=O)N1 (stereo unspecified) | -0.5 (inactive)
Fc1ccc(-c2nnc3ccc(N4CCc5ccccc5C4)nn23)cc1 | 0 (inactive)
COc1cc(OC)c2nc(C)c3c(c2c1)N(c1ccc(O)cc1)CC3 | -1 (active)
CCOC(=O)c1c2n(c3c(NCc4ccccc4)ncnc13)CCCC2 | -1 (active)
COc1cccc(C(=O)NC(=S)Nc2ccc3c4c(cccc24)CC3)c1 | 0 (inactive)

Structure (SMILES) | manual score
CCOC(=O)N1CCN(C(=O)CN(Cc2ccccc2)S(=O)(=O)c2ccc(OC)c(C)c2)CC1 | -1 (active)
CCOC(=O)CSc1nc(C)c2cc(OC)ccc2n1 | 0 (inactive)
CC(C)N(CCn1c(=S)[nH]c2ccccc2c1=O)C(C)C | 0 (inactive)
CC1(c2ccccc2)CC(C)(C)N2C(=O)/C(=C3\SC(=S)NC3=O)c3cccc1c32 (stereo unspecified) | 0 (inactive)
O=C(Cn1c(=O)[nH]c2ccsc2c1=O)NC1CCCCCC1 | 0 (inactive)
S=c1[nH]nc(-c2cc3c(s2)-c2ccccc2CC3)o1 | 1 (active)
CCCC(=O)Nc1ccc(NC(=O)C23CC4CC(CC(C4)C2)C3)cn1 | 0 (inactive)
COCCn1c(=S)[nH]c2cc(C(=O)N3CCN(c4ccc(F)cc4)CC3)ccc2c1=O | 0 (inactive)
O=C(NC(=S)N1CCCc2ccccc21)c1ccccc1 | 1 (active)
O=C(COc1ccc(Br)cc1Br)NC(=S)N1CCCc2ccccc21 | 0 (inactive)
S=c1[nH]ccn1-c1cccc(Cl)c1 | 0 (inactive)
CCOc1ccc(NC(=O)Nc2cccs2)cc1 | 1 (active)
C/C(=N\NC(=S)Nc1cccc(C)c1)c1cccc(N)c1 | 0 (inactive)
Cc1nc(NCCc2ccc(S(N)(=O)=O)cc2)c2c(C)c(C)sc2n1 | 1 (active)
CC1CCCCN1Cc1nc2c(c(=O)n(C)c(=O)n2C)n1CCc1ccccc1 (stereo unspecified) | -1 (active)
Cc1sccc1C1C(C#N)=C(N)SC(N)=C1C#N | 0 (inactive)
Cc1ccc(S(=O)(=O)N2CCN(C)CC2)cc1-c1nnc2c3ccccc3c(C)nn12 | 0 (inactive)
CC(=O)c1ccc(OC(=O)N(c2ccccc2)c2ccccc2)cc1 | 0 (inactive)
Cc1sc2c(c1C)CN(C1CC(C)(C)NC(C)(C)C1)CN2C(=O)c1ccco1 | -1 (active)
COc1ccc(-c2cc(C(F)(F)F)c3c(n2)sc2c(O)cc(=O)[nH]c23)c(OC)c1 | -0.5 (inactive)
CCOC(=O)C1=C(C)NC(=O)NC1c1ccc(Br)o1 (stereo unspecified) | 0 (inactive)
CC(=O)c1c(C)[nH]c(C(=O)CSc2ncnc3sc(-c4ccccc4)cc23)c1C | 1 (active)
